Shown are actives, neighbours in structure and some others; about 2.3% of the full set was active somewhere.
FUS yeast rescue: qHTS for Suppressors of FUS Proteinopathy: Primary screen using FUS-linked yeast assay | S. cerevisiae FUS-expressing, growth rescue, OD600, 24 h | Potency, µM (doses to about 76.6 µM), hits mostly activators | 0.24% of 390,000 active | AID 1347120, 2019;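 note: potency is the fitted concentration of half-maximal effect; plate controls were DMSO vehicle for no effect and reference control for full effect; nearly all actives have a fitted effect of over 55% in size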
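Yeast FUS proteinopathy model; galactose-induced FUS (2%), starting OD 0.005. Cpds in dilution series, 24hr, 30C, 99% humidity. Abs 600 nm growth. Pos ctrl CP55940 (top 92uM final); neg ctrl DMSO.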
ELG1 repair inh: qHTS screen for small molecules that inhibit ELG1-dependent DNA repair in human embryonic kidney (HEK293T) cells expressing luciferase-tagged ELG1; HEK293T ELG1-luciferase reporter, luminescence, 16 h; DNA damage induced by 5-fluorouridine; Potency, µM (titrated, usually from 46.1 µM), for inactives: top-dose activity change, negative = inhibition, actives largely listed as inhibitors; 2.3% of 330,000 active; note: potency is the fitted concentration of half-maximal effect; % is set by controls: 0 for no effect and ±100 for the full control effect; nearly all actives have a fitted effect of over 55% in size
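5-Fluorouridine DNA damage + compound/DMSO, 2,000 cells/well, 16 h, 37 °C/5% CO2. ONE-Glo, 30 min RT, luminescence. Readout = decrease in reporter signal.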
TRPV1 ag: HTS Assay for Compounds that Act as Agonists of the Vanilloid Receptor 1; activation, % at 8.33 µM; Transient receptor potential cation channel subfamily V member 1 (Homo sapiens), Q8NER1; AID 540275, 2011; TRPV1-expressing cells, Fluo-8 calcium influx, agonist mode; 0.19% of 320,000 active; in the data active = activation above about 80%; inconclusive = between about 30% and that limit; note: 0% is about no effect
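Fluo-8 calcium influx in TRPV1-expressing cells, kinetic read (ex 480/em 520 nm). Compound added and read 3 min for agonist activity, followed by capsaicin at EC20 final and 2 min further read for enhancement.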
TRPV1 PAM: HTS Assay for Compounds that Act as Potentiators of the Vanilloid Receptor 1; TRPV1-expressing cells, Fluo-8 calcium influx, capsaicin EC20 potentiation; potentiation, % at 8.33 µM; Transient receptor potential cation channel subfamily V member 1 (Homo sapiens), Q8NER1; 0.02% of 320,000 active; AID 540277, 2011; in the data active = potentiation above about 80%; inconclusive = between about 30% and that limit; note: 0% is about no effect
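TRPV1-expressing cells were cultured overnight at 35.5C and loaded with Fluo-8 calcium dye for 40 to 90 min at room temperature. After a 10 s baseline, compound was added and calcium influx was read kinetically for 3 min (ex 480/em 520 nm).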
Giardia kill: Small Molecules that selectively kill Giardia lamblia: qHTS | Giardia lamblia trophozoite viability | activity change, % at 7.66 µM, hits read low | 0.15% of 340,000 active; in the data active = activity change below about -80%; inconclusive = between about -30% and that limit;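 note: parasites exposed to compound for two days anaerobically before the ATP read; % is set by controls: 0 for no effect and ±100 for the full control effect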
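Trophozoites 100 cells/well + cpd; 48 hrs, 37 deg C, anaerobic. ATPLite 1-Step added, 15-30 min RT, luminescence read (ATP-based viability).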
* hit, by the source's call; i = inactive; ? = inconclusive; . = no result shown. Unless noted, calls come from the whole dose curve; as a rule, active = well fitted curve in the direction sought with a large enough effect; inconclusive = small, poorly fitted or top-dose-only effect, or another doubt; inactive = no such curve, though single readings can be large; an effect the other way counts as inactive or inconclusive.

SMILES	FUS yeast rescue	ELG1 repair inh	TRPV1 ag	TRPV1 PAM	Giardia kill
COCCN(CC(=O)Nc1cccc(C)c1C)C(=O)c1cc(-c2cccs2)nn1-c1ccccc1	?	12.6µM*	10.9	19.3	-4.0
Cc1ccccc1NC(=O)CN(C)S(=O)(=O)c1cccc2nsnc12	i	.	.	.	.
CC(C)C[C@H]1CNC(=S)N1C[C@H]1CCCN1C[C@H](Cc1ccccc1)N1C[C@H](CC(C)C)N(CCc2ccccc2)C1=S	25.1µM*	.	.	.	.
N#Cc1cc(NC(=O)c2ccc(F)cc2)c(=O)n2c1[nH]c1ccccc12	.	6.51µM*	2.0	8.5	.
COc1ccc(C(=O)NC(C(=O)NCC2CCCO2)C(C)C)cc1 (configuration not stated)	i	6.6%	1.7	18.8	-19.5
COc1cc(C(=O)Nc2nc3nc(-c4ccccc4)cc(=O)n3[nH]2)cc(OC)c1OC	i	.	.	.	.
CCN(c1ccc(NC(=O)c2ccc(Cl)nc2)cc1)C(C)C	i	?	84.3*	-11.0	-14.7
CCN(CC)S(=O)(=O)c1ccc(C(=O)Nc2nnc(-c3ccco3)o2)cc1	i	20.6µM*	-1.2	-2.3	0.3
COc1ccc(OC)c(N(CC(=O)N2CCN(c3cc(Cl)ccc3C)CC2)S(C)(=O)=O)c1	28.2µM*	-25.5%	-7.5	-12.7	13.1
O=C(CNc1ccc(C(F)(F)F)cc1)Nc1cccc(S(=O)(=O)N2CCCC2)c1	i	-19.2%	14.5	-34.4	-12.0
Cn1c(=O)n(Cc2ccccc2)c(=O)c2c1nc1n2CCCN1CCc1ccccc1	?	23.1µM*	6.4	-1.2	-5.3
Cc1c(NC(=O)c2cccc(-c3cc4ccccc4oc3=O)c2)cccc1-c1nc2ncccc2o1	i	13µM*	0.6	-2.1	1.4
CCCNC(=O)c1cn(CC)c2cc(N3CCN(C(=O)c4ccco4)CC3)c(F)cc2c1=O	?	13µM*	0.7	-0.2	32.5
CCOC(=O)c1sc(NC(=O)c2ccc(S(=O)(=O)N(C)C)cc2)cc1C	i	16.4µM*	0.7	10.3	3.5
O=C(COc1cccc(C(F)(F)F)c1)N1CCN(c2ccccc2O)CC1	i	-3.6%	?	-4.8	-2.4
CN1CCN(c2ncc3c(n2)CCN(Cc2cc(Br)cs2)C3)CC1	i	.	.	.	.
N#Cc1ccccc1Cn1cc(/C=N/Nc2ccc([N+](=O)[O-])cn2)c2ccccc21	i	6.51µM*	-2.3	-0.4	0.0
CCOc1cc(-c2nc(-c3ccc(-c4ccc(C)cc4)nc3OC)no2)cc(OCC)c1OCC	i	.	.	.	.
CCCCC12CN3CC(C)(CN(C1)C3c1c[nH]c3ccccc13)C2=O (configuration not stated)	i	.	.	.	.
COc1cccc(CN(C(=O)Cc2c[nH]c3ccccc23)C(C(=O)NC2CCCCC2)c2ccc(C)o2)c1 (configuration not stated)	i	18.4µM*	18.8	1.0	-9.3
Cc1ccc(-c2nc(N3CCCC(C)C3)c3ccccc3n2)cc1 (configuration not stated)	i	.	.	.	.
COc1ccc(C(=O)N/N=C/c2ccc3cccc(OCc4ccccc4)c3n2)cc1	i	14.6µM*	1.6	8.2	-10.3
O=C(Nc1ccc(C(F)(F)F)cc1)C1CCCN1S(=O)(=O)c1cccc2cccnc12 (configuration not stated)	i	20.6µM*	-0.2	-14.5	-4.0
CC1CCCCN1CCNC(=O)c1cc2c(-c3ccccc3F)nn(C)c2s1 (configuration not stated)	i	3.2%	3.5	6.3	15.3
COc1ccc(-c2cc(-c3nnc(COC(=O)CC4CC5CCC4C5)o3)c3ccccc3n2)cc1OC (configuration not stated)	.	18.4µM*	1.7	-4.3	7.6
Cc1c(-c2cccc(Cl)c2)nc2ccccc2c1C(=O)OCC(=O)Nc1ccc2c(c1)OCO2	i	18.4µM*	28.3	-0.3	-2.7

Assay outcomes from PubChem.
